{"source": "PubChem BioAssay AID628", "about": "(Vanderbilt High Throughput Screening Facility, 2007)", "note": "The campaign covered roughly 64,000 compounds. About 2,200 (3.4%) were called active. The sample holds actives, similar compounds and a random draw of the others, so the mix is not that of the screen.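 Rule for the calls: active = calcium fluorescence response, raw or row-and-column corrected B-score, differing from the plate sample mean either way at a set confidence level, mostly lower; inactive = the rest.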", "data": [{"target": "Muscarinic acetylcholine receptor M1 (Rattus norvegicus) (UniProt P08482)", "sequence (P08482 whole entry, looked up)": "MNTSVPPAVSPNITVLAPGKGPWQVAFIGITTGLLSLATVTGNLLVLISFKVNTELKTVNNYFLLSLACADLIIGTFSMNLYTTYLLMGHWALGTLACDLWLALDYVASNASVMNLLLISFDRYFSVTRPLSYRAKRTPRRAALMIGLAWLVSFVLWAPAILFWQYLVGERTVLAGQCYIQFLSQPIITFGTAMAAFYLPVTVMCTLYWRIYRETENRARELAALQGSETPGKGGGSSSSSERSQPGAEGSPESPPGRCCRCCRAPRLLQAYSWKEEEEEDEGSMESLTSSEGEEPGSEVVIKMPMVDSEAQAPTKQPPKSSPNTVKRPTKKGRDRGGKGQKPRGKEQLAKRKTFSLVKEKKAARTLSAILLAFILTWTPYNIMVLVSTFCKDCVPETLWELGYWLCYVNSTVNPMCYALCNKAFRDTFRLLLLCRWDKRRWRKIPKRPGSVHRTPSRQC", "experiment": "blocks the rat M1 muscarinic receptor response to acetylcholine (AID 628)", "conditions": "CHO-M1 cells, Fluo-4 calcium, ACh EC80 antagonist mode; at 10 µM; active compounds read low", "values": [{"compound": "CC1CCCN(Cc2nc3c(c(=O)n(C)c(=O)n3C)n2Cc2cccc3ccccc23)C1", "note": "(configuration not stated)", "B-score": "0.779 (inactive)"}, {"compound": "Cc1ccc(NC(=O)C2CC(c3ccc(F)cc3)=NO2)cc1", "note": "(configuration not stated)", "B-score": "0.326 (inactive)"}, {"compound": "CCOC(=O)N1CCN(C(=O)C2CCCN(c3ncnc4c3sc3cccc(F)c34)C2)CC1", "note": "(configuration not stated)", "B-score": "-6.95 (active)"}, {"compound": "N#CNC1=NCN(CCc2ccccc2)CN1", "B-score": "-0.391 (inactive)"}, {"compound": "O=C(Oc1cccnc1)c1cc2ccccc2oc1=O", "B-score": "-1.49 (inactive)"}, {"compound": "Cc1ccc(S(=O)(=O)Nc2ccc3ncccc3c2)cc1", "B-score": "-3.27 (active)"}, {"compound": "O=C(c1ccco1)N1CCN=C1SCc1cccc(Cl)c1", "B-score": "-2.85 (active)"}, {"compound": "COc1ccccc1N1CCN(C(=O)c2ccc(S(=O)(=O)N3CCCCC3)cc2)CC1", "B-score": "-1.54 (inactive)"}, {"compound": "Cn1c(=O)[nH]c(=O)c2c1nc(CN1CCN(c3ccccc3F)CC1)n2CCc1ccccc1", "B-score": "-0.0585 (inactive)"}, {"compound": "CCC(C)(C)n1nnnc1C(c1cccs1)N1CCN(Cc2ccccc2)CC1", "note": "(configuration not stated)", "B-score": "0.103 (inactive)"}, {"compound": "COCCN(C(=O)CCC(=O)Nc1ccccn1)C(C(=O)NCCC(C)C)c1ccc(OC)cc1", "note": "(configuration not stated)", "B-score": "-2.46 (active)"}, {"compound": "COc1ccccc1N(CC(=O)N1CCCCC1)S(=O)(=O)c1ccccc1", "B-score": "-0.874 (inactive)"}, {"compound": "FC(F)(F)c1cccc(Nc2ncnc3ccccc23)c1", "B-score": "0.376 (inactive)"}, {"compound": "O=C(COC(=O)c1ccc2c(c1)OCCO2)NCc1ccccc1", "B-score": "0.116 (inactive)"}, {"compound": "CCn1c(SCC(=O)Nc2ccccc2F)nc2c(c1=O)SC(C)C2", "note": "(configuration not stated)", "B-score": "-0.377 (inactive)"}, {"compound": "COc1cc(-c2nn3c(-c4cccc(C)c4)nnc3s2)cc(OC)c1OC", "B-score": "0.799 (inactive)"}, {"compound": "CC(=O)N1CCN(C(=O)Nc2cccc(C(F)(F)F)c2)CC1", "B-score": "-0.154 (inactive)"}, {"compound": "CCOC(=O)C(CC)Sc1ncnc2c1nnn2-c1ccc(F)cc1", "note": "(configuration not stated)", "B-score": "0.284 (inactive)"}, {"compound": "Cc1ccnc(SCCn2c(N(C)Cc3ccccc3)nc3c2c(=O)n(C)c(=O)n3C)n1", "B-score": "0.589 (inactive)"}, {"compound": "Cc1c(NC(=O)C(C)OC(=O)c2cc3c4ccccc4n(C)c3s2)c(=O)n(-c2ccccc2)n1C", "note": "(configuration not stated)", "B-score": "0.392 (inactive)"}, {"compound": "COc1ccccc1N1CCN(C(=O)CSc2nnc(-c3ccoc3C)o2)CC1", "B-score": "-1.48 (inactive)"}, {"compound": "C=CCn1c2ccccc2c2nnc(SC(CC)C(=O)Nc3nc(C)c(C(=O)OCC)s3)nc21", "note": "(configuration not stated)", "B-score": "0.9 (inactive)"}, {"compound": "OC(COc1ccccc1)Cn1cc(Br)cn1", "note": "(configuration not stated)", "B-score": "-0.268 (inactive)"}, {"compound": "COc1cc(OC)c(C(=O)NC2CCCCCC2)cc1OC", "B-score": "-1.64 (inactive)"}, {"compound": "COc1cccc(OCC(O)CN2CCN(CCO)CC2)c1", "note": "(configuration not stated)", "B-score": "-0.234 (inactive)"}, {"compound": "O=C(NCCC1=CCCCC1)C1CCN(Cc2cnn(-c3ccccc3)c2-n2cccc2)CC1", "B-score": "-1.39 (inactive)"}, {"compound": "COc1ccc(S(=O)(=O)Nc2ccc3c(c2)OCO3)cc1Cl", "B-score": "-4.67 (active)"}]}]}
